# Measurements published in PubChem BioAssay.
# A number with no mark means an inactive call. For some of these results: Results with a measured potency or affinity are listed apart. Activity calls are given as the source filed them. Unless noted, no rule for the calls is given here.
# Experiments:
# [1] = antimalarial activity against Dd2 strain (AID 2302;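 active = growth inhibition above 50% at the single 2 µM test dose, taken to imply half-maximal potency below 2 µM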;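 also: 0% = DMSO untreated growth and 100% = chloroquine plus artemisinin killed control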); conditions: P. falciparum Dd2 in RBCs, LDH growth readout, 72 h; at 2 µM; active compounds read high
# [2] = human hepatoma cell viability loss – ATP luminescence, cytotoxicity control for P. falciparum antimalarial project, primary screen (AID 2303;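 active = inhibition above 50%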;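 also: 0% = DMSO wells and 100% = digitonin-killed cells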); conditions: HepG2 viability, 24-48 h, at 10 µM, active compounds read high
# [3] = biological target: L-lactate dehydrogenase (Plasmodium falciparum (isolate CDC / Honduras)) (UniProt Q27743); test: PfLDH activity inhibition – cell lysate, 3D7 strain, counter-screen for P. falciparum growth inhibition project (AID 2304);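 also: 0% = vehicle and 100% = reference inhibitor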; conditions: P. falciparum 3D7 crude extract, LDH APAD/NBT absorbance; at 2 µM; active compounds read high
# [4] = inhibition of 3D7 malaria parasite growth – strain 3D7 (AID 2306);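 also: 0% = DMSO wells and 100% = chloroquine plus artemisinin control wells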; conditions: P. falciparum 3D7 erythrocytic growth, LDH absorbance, 72 h; at 2 µM; active compounds read high
# [5] = biological target: Calcium-dependent protein kinase 1 (Plasmodium falciparum (isolate 3D7)) (UniProt P62344); test: PfCDPK1 kinase inhibitors, biochemical, TCAMS library (AID 1159585; cut-off not given, nearly all actives have IC50 up to about 0.98 µM;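 also: inhibitors leave more ATP so luminescence rises with inhibition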); conditions: recombinant PfCDPK1, Kinase-Glo ATP depletion luminescence
# [6] = biological target: Plasmodium falciparum protein kinase 6 (PK6, PF3D7_1337100) (UniProt Q8IDW1); test: PfPK6 kinase inhibitors, biochemical, TCAMS library (AID 1159586); conditions: recombinant PfPK6, Kinase-Glo ATP depletion luminescence
# [7] = biological target: Protein kinase 7 (PK7), Plasmodium falciparum 3D7 (PF3D7_0213400) (UniProt Q7YTF7); test: inhibition of Plasmodium PK7 catalytic activity – biochemical, TCAMS antimalarial set, Kinase-Glo luminescence (AID 1159587); conditions: recombinant PfPK7, Kinase-Glo ATP depletion luminescence
# [8] = biological target: Calcium-dependent protein kinase 4 (Plasmodium falciparum (isolate 3D7)) (UniProt Q8IBS5); test: PfCDPK4 kinase inhibitors, biochemical, TCAMS library (AID 1159588; cut-off not given, nearly all actives have IC50 up to about 0.91 µM); conditions: recombinant PfCDPK4, Kinase-Glo ATP depletion luminescence
# Chain of Calcium-dependent protein kinase 4 (Plasmodium falciparum (isolate 3D7)) (Q8IBS5 whole entry, looked up): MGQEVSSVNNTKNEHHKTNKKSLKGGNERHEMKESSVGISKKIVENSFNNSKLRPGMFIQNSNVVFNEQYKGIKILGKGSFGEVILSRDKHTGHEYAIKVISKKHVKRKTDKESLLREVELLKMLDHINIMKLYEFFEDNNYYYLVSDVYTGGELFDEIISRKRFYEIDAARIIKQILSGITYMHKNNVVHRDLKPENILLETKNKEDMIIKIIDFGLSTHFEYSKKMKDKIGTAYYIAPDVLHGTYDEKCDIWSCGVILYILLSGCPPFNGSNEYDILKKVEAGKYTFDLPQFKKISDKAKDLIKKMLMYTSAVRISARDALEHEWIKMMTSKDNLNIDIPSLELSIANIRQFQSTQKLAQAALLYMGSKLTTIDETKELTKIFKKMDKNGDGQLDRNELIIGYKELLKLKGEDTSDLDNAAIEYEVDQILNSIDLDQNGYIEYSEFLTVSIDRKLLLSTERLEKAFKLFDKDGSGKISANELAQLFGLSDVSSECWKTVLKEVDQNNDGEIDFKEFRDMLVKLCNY
# Chain of Plasmodium falciparum protein kinase 6 (PK6, PF3D7_1337100) (Q8IDW1 1-305): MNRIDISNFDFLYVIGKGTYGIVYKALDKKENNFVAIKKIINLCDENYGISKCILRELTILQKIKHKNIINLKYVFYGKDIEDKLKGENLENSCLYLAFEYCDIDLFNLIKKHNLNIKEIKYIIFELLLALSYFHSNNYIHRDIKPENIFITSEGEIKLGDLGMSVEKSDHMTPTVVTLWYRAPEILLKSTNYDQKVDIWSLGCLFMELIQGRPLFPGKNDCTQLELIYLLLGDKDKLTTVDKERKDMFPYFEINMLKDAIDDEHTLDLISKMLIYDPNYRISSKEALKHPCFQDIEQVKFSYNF
# Chain of L-lactate dehydrogenase (Plasmodium falciparum (isolate CDC / Honduras)) (Q27743 whole entry, looked up): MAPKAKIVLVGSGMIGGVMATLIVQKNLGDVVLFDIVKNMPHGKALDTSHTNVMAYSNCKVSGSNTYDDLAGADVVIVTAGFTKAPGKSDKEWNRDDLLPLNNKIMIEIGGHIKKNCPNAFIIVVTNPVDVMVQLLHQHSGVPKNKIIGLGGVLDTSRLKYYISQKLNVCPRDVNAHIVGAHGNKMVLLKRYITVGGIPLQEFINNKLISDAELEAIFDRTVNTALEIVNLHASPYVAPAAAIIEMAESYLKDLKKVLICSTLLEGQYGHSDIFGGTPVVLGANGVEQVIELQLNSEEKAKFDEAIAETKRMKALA
# Chain of Calcium-dependent protein kinase 1 (Plasmodium falciparum (isolate 3D7)) (P62344 whole entry, looked up): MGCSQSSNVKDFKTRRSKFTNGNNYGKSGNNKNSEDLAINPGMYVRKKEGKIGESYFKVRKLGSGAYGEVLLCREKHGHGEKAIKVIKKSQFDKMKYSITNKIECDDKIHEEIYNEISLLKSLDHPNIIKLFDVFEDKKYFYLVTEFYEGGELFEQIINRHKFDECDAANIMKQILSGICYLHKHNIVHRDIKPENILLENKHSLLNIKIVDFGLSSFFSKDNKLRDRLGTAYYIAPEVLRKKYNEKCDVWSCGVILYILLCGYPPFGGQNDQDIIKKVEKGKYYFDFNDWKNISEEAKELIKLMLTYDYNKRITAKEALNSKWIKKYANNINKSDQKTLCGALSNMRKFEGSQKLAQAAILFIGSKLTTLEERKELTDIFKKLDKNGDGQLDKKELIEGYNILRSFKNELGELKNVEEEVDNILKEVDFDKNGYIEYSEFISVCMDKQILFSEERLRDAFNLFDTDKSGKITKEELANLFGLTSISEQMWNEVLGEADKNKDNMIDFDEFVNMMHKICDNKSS
# Chain of Protein kinase 7 (PK7), Plasmodium falciparum 3D7 (PF3D7_0213400) (Q7YTF7 1-343): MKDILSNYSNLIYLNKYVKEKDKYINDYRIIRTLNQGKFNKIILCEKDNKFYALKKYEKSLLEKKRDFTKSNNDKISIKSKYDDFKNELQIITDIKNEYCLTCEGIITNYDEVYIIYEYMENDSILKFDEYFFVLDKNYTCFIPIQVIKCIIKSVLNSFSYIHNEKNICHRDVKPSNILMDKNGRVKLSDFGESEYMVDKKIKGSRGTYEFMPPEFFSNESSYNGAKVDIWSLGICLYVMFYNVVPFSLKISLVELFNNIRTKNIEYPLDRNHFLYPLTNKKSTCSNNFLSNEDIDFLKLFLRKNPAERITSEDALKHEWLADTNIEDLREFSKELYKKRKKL
Compound,growth inhibition [1],inhibition [2],inhibition [3] [%],growth inhibition [4],outcome [5],outcome [6],outcome [7],outcome [8]
CCCCc1cc(NCc2ccncc2)nc(Nc2ccc(C)cc2)n1,59% (active),7%,-4,101% (active),inactive,inactive,inactive,inactive
COc1ccc2nc(Nc3nc(-c4ccccn4)cs3)sc2c1,94% (active),40%,4,93% (active),inactive,inactive,inactive,inactive
CCOC(=O)CNCC(=O)c1ccc(OCc2ccccc2)cc1,43%,4%,-3,95% (active),inactive,inactive,inactive,inactive
Cc1ccc(Cn2ncc(N3CCNCC3)c(Cl)c2=O)cc1NC(=O)Nc1ccc(-c2ccccc2)cc1,30%,56% (active),6,90% (active),inactive,inactive,inactive,inactive
Nc1nc(N)c2c(ccc3nn(C4CCCC4)cc32)n1,3%,44%,-1,97% (active),inactive,inactive,inactive,inactive
COc1cc(C=NNc2cc(C)nc3c(OC)cccc23)cc(OC)c1OC,49%,2%,0,94% (active),inactive,inactive,inactive,inactive
NC1CCCN(Cc2ccc(-c3ccc(-c4nc5ccc(F)cc5[nH]4)s3)cc2)C1 (stereo not drawn),98% (active),40%,1,100% (active),inactive,inactive,inactive,inactive
COc1cccc(NC(=O)Nc2c(-c3cccc(C(F)(F)F)c3)c(C(F)(F)F)nn2C)c1,30%,2%,7,93% (active),inactive,inactive,inactive,inactive
FC(F)(F)c1ccc2nc(-c3ccc(-c4cccc(CNCCc5cccnc5)c4)s3)[nH]c2c1,98% (active),26%,-3,101% (active),inactive,inactive,inactive,inactive
Cn1nccc1C(=O)NCCNCc1ccc(-c2ccc(-c3nc4ccc(F)cc4[nH]3)cc2)cc1,98% (active),28%,-5,101% (active),inactive,inactive,inactive,inactive
CCc1cn2c3c(cc(C(=O)N[C@@H](Cc4ccccc4)[C@H](O)CNCC(C)C)cc13)N(C)S(=O)(=O)CC2,99% (active),-1%,-6,98% (active),inactive,inactive,inactive,inactive
CC(C)c1ccc(NC(=O)c2ccc(C(=O)NC3CCN(CC4CCCCC4)CC3)cc2)cc1,5%,34%,-2,98% (active),inactive,inactive,inactive,inactive
N#Cc1ccccc1C(=O)N(Cc1cncn1Cc1cccc(F)c1)CC1CC1,92% (active),0%,-1,101% (active),inactive,inactive,inactive,inactive
COc1ccc2nccc([C@@H](O)CN3CCC(NCc4cc5ccccc5[nH]4)CC3)c2c1,41%,75% (active),4,92% (active),inactive,inactive,inactive,inactive
CC(C)(C)c1ccc(OCCCON2C(N)=NC(N)=NC2(C)C)cc1,76% (active),77% (active),-4,93% (active),inactive,inactive,inactive,inactive
CCCC(CNCc1ccccc1)CNc1cc(=O)c2ccccc2[nH]1 (stereo not drawn),21%,2%,3,86% (active),inactive,inactive,inactive,inactive
CCN1CCCC(CNC(=O)/C(=C/C=C/c2cc3cc(Cl)c(Cl)cc3[nH]2)OC)C1 (stereo not drawn),89% (active),33%,-1,93% (active),inactive,inactive,inactive,inactive
O=C(NC1CCN(Cc2ccccc2)CC1)c1cccc(-c2cc3cc(Cl)c(Cl)cc3[nH]2)c1,86% (active),15%,-6,100% (active),inactive,inactive,inactive,inactive
CCN(CC)CCN(Cc1ccc(-c2ccc(C(F)(F)F)cc2)cc1)C(=O)Cn1c(SCc2ccc(F)cc2)cc(=O)c2ccccc21,70% (active),50% (active),-5,101% (active),inactive,inactive,inactive,inactive
Cc1ccc(CON2C(N)=NC(N)=NC23CCCCC3)c2ccccc12,56% (active),57% (active),-8,98% (active),inactive,inactive,inactive,inactive
CCOc1cc(C(=O)Nc2ccc3nc(N4CCCCC4)cc(C)c3c2)cc(OCC)c1OCC,2%,26%,-6,100% (active),inactive,inactive,inactive,inactive

Compound,growth inhibition [1],inhibition [2],inhibition [3] [%],growth inhibition [4],outcome [5],outcome [6],outcome [7],outcome [8]
COCCNCc1cccc(-c2cc3nccc(Nc4ccc(Oc5ccccc5)cc4)c3cc2Cl)c1,99% (active),-8%,1,99% (active),inactive,inactive,inactive,inactive
CCn1nc(C(=O)NC2CCOc3ccccc32)c2ccccc2c1=O (stereo not drawn),59% (active),13%,0,86% (active),inactive,inactive,inactive,inactive
N#Cc1ccc(N[C@@H](CC2CCCCC2)C(=O)N[C@@H]2CCCc3ccccc32)c2ccccc12,99% (active),12%,-5,99% (active),inactive,inactive,inactive,inactive
COc1cc(CCON2C(N)=NC(N)=NC2(C)C)cc(OC)c1OC,95% (active),59% (active),-1,93% (active),inactive,inactive,inactive,inactive
COc1ccc2nc3cc(Cl)ccc3c(Nc3ccc(C(=O)O)cc3)c2c1,95% (active),-7%,6,94% (active),inactive,inactive,inactive,inactive
CO/C(=C\C=C\c1cc2cc(Cl)c(Cl)cc2[nH]1)C(=O)NCCCN1CCN(c2ccncc2)CC1,96% (active),12%,4,98% (active),inactive,inactive,inactive,inactive
CN(C)c1ccc(C2c3nc[nH]c3CCN2C(=O)Nc2cccc([N+](=O)[O-])c2)cc1 (stereo not drawn),15%,-5%,1,98% (active),inactive,inactive,inactive,inactive
Cc1cccc2[nH]c(-c3ccc(-c4cccc(CNCc5cccc(N)c5)c4)s3)nc12,85% (active),15%,-4,102% (active),inactive,inactive,inactive,inactive
Nc1ncc(-c2ccc3nccc(-c4ccncc4)c3c2)cc1S(=O)(=O)N1CCOCC1,99% (active),39%,-1,100% (active),inactive,inactive,inactive,inactive
O=C(Nc1ccc(-c2cccc(-c3nc4ccc(F)cc4[nH]3)c2)cc1)Nc1ccc(Cl)c(Cl)c1,24%,68% (active),3,99% (active),inactive,inactive,inactive,inactive
NC(=O)c1cccc(Nc2nccc(Nc3ccc(Oc4cccc(Cl)c4)c(Cl)c3)n2)c1,12%,-3%,1,93% (active),inactive,inactive,inactive,inactive
CN1CCCc2cc(NC(=O)C=Cc3ccc(-c4ccc(F)cc4F)o3)ccc2C1,27%,5%,4,90% (active),inactive,inactive,inactive,inactive
COc1ccc(-c2cnc(N)c(-c3ccc(C(N)=O)cc3)c2)cc1OC,98% (active),11%,4,96% (active),inactive,inactive,inactive,inactive
CN(CCS(C)(=O)=O)Cc1ccc(-c2ccc3ncnc(Nc4ccc(OCc5cccc(F)c5)c(Cl)c4)c3c2)o1,65% (active),25%,-1,101% (active),inactive,inactive,inactive,inactive
O=S(=O)(NC1CCN(c2ccnc3cc(Cl)ccc23)C1)c1cccs1 (stereo not drawn),76% (active),6%,-4,102% (active),inactive,inactive,inactive,inactive
COc1ccc(C(=O)N2CCC3(CC2)C(=O)N(CC(=O)NCC2CCCCC2)CN3c2ccccc2)cc1,99% (active),18%,3,100% (active),inactive,inactive,inactive,inactive
Cc1cccc2[nH]c(-c3cc(-c4cccc(Cl)c4)cnc3N)nc12,99% (active),32%,2,101% (active),inactive,inactive,inactive,inactive
Cc1c(S(=O)(=O)Nc2cccc(CCN3CCCCC3CCN3CCCC3)c2)sc2ccc(Cl)cc12 (stereo not drawn),10%,22%,0,93% (active),inactive,inactive,inactive,inactive
Cc1cc(OCC2CCN(c3ccc(C(=O)NC4CC4)cn3)CC2)ccc1F,95% (active),6%,3,94% (active),inactive,inactive,inactive,inactive
O=C(Nc1cccc(-c2ccc(-c3nc4ccc(C(F)(F)F)cc4[nH]3)s2)c1)c1cccnc1,99% (active),74% (active),-3,101% (active),inactive,inactive,inactive,inactive
